# Screening data deposited in PubChem by National Center for Advancing Translational Sciences (NCATS).
# MCF10A rerep = A quantitative high throughput screen for small molecules that induce DNA re-replication in MCF 10a normal breast cells; Potency, µM (highest dose often 46.1 µM), without a hit: top-dose activity, positive = re-replication, usual class: activators; MCF 10A DNA re-replication, Hoechst nuclear intensity, 48 h; 2.9% of 350,000 active; further: % of control where 0% means no effect; nearly all actives have a fitted effect of over 50% in size
# KB-V1 cytotox = qHTS assay for MDR1-selective chemotherapeutics: Primary screen using the drug-selected MDR subline cells KB-V1 | KB-V1 MDR cells viability, CellTiter-Glo, 72 h | Potency, µM (doses to about 46.1 µM), usual class: cytotoxic | 3.4% of 400,000 active; further: on the % scale 0 is the no-effect control and ±100 the full control effect; nearly all actives have a fitted effect of over 60% in size
#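 Cytotoxicity toward P-gp-expressing KB-V1 cells was determined as loss of CellTiter-Glo luminescence after 72 h at 37 degrees C. Compounds were tested in quantitative HTS format across a concentration range, with curves fitted to normalized data.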
# ELG1 DNA repair = qHTS screen for small molecules that inhibit ELG1-dependent DNA repair in human embryonic kidney (HEK293T) cells expressing luciferase-tagged ELG1; Potency, µM (series often up to 46.1 µM), for the others: at the top dose activity change, negative = inhibition, actives largely listed as inhibitors; HEK293T ELG1-luciferase reporter, luminescence, 16 h; DNA damage induced by 5-fluorouridine; 2.3% of 330,000 active; further: on the % scale 0 is the no-effect control and ±100 the full control effect; nearly all actives have a fitted effect of over 55% in size
#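 Luminescence from the luciferase reporter, measured 30 min after ONE-Glo reagent at room temperature, was the read-out. Beforehand, 2,000 cells per well were exposed for 16 hr at 37 °C to 5-fluorouridine together with compound or vehicle.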
# KB-3-1 cytotox = qHTS assay for MDR1-selective chemotherapeutics: Primary screen using the parental adenocarcinoma cell KB-3-1. KB-3-1 viability, CellTiter-Glo ATP luminescence, 72 h. Potency, µM (highest dose often 46.1 µM), usual class: cytotoxic. 1.4% of 400,000 active; further: on the % scale 0 is the no-effect control and ±100 the full control effect; nearly all actives have a fitted effect of over 60% in size
#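 Screening of KB-3-1 cells (DMEM, 10% FBS, phenol-red free) ran from lowest to highest compound concentration; after 72 h at 37 °C viability was read luminescently and curves fitted.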
# SW480 rerep = A quantitative high throughput screen for small molecules that induce DNA re-replication in SW480 colon adenocarcinoma cells; AID 624297, 2012; SW480 DNA re-replication, Hoechst DNA content imaging, 48 h; Potency, µM (series often up to 46.1 µM), for inactives: at the highest dose re-replication activation, usual class: activators; 1.8% of 340,000 active; further: % of control where 0% means no effect; nearly all actives have a fitted effect of over 55% in size
#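 SW480 cells exposed to compounds for 48 hr at 37 C, 5% CO2, then Hoechst-stained 40 min. Nuclear DNA content imaged by fluorescence scanning (405 nm excitation, 500-530 nm emission); re-replication scored as increased high-intensity nuclei.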
# Numbers without * were called inactive; i = inactive; ? = inconclusive; . = no result given; [ ] = dose if it differs, or a comment. The list is not random: actives were taken first. Their share in the collection is about 8.2%. The call rests on the fitted dose curve; in most records, active means well fitted curve in the direction sought with a large enough effect; inconclusive means small, poorly fitted or top-dose-only effect, or another doubt; inactive means no such curve, though single readings can be large; an effect the other way counts as inactive or inconclusive. Potency means the concentration at half of the fitted maximal effect.
SMILES,MCF10A rerep,KB-V1 cytotox,ELG1 DNA repair,KB-3-1 cytotox,SW480 rerep
COc1cc(C(=O)Nc2ccc(S(=O)(=O)NC(C)(C)C)cc2)cc(OC)c1OC,?,i,6.2%,i,1.4%
CN(Cc1ccco1)C(=O)CSc1nc(C2CC2)n(-c2ccccc2)n1,13.1%,?,-10.9%,i,-0.8%
COC(=O)c1cccc(S(=O)(=O)N(Cc2ccco2)Cc2cc3cc(OC)c(OC)cc3[nH]c2=O)c1,2.7%,i,23.1µM*,i,-0.1%
O=C(O)COc1ccccc1/C=C1\C(=O)Nc2ccc(Br)cc21,-15.9%,i,-7.7%,i,-7.5%
CCN1CCN(CC(=O)Nc2ccc(Cl)c(S(=O)(=O)N(C)C)c2)CC1,-0.4%,i,-13.1%,i,-22.0%
Brc1ccccc1/C=N/Nc1ccc2ccccc2n1,16.4µM*,i,?,i,5.4%
O=C(CS(=O)c1ccccc1[N+](=O)[O-])Oc1ccc(Br)cc1 (centres undefined),-0.8%,i,-3.1%,i,-1.1%
COc1ccc(S(=O)(=O)N2CCCCC2)cc1NC(=O)c1ccc(CS(C)(=O)=O)cc1,-1.5%,i,10.1%,?,-0.1%
COC(=O)c1cc(=O)n(-c2ccccc2)c(=Nc2ccccc2)s1,18.4µM*,i,?,?,?
CCC(=O)N1CCN(c2ccc(NC(=S)NC(=O)c3ccc(OC)c([N+](=O)[O-])c3)cc2)CC1,-0.8%[9.22 µM],i,?,i,6.3%
O=C(CSc1nc2ccccc2n1S(=O)(=O)c1cccc([N+](=O)[O-])c1)NCCc1ccccc1,14.5%,3.66µM*,?,?,-1.8%
COCCN(CC(=O)Nc1cccc(C)c1C)C(=O)c1cc(-c2cccs2)nn1-c1ccccc1,4.4%,i,12.6µM*,i,-10.6%
O=C(CN1C(=O)/C(=C\c2ccccc2Cl)Sc2ccccc21)NCCCN1CCOCC1,18.4µM*,i,-0.6%,i,18.4µM*
CCc1nc2c(OCc3ccc(F)c(F)c3)cccn2c1N(C)C(=O)c1ccc(OC)cc1,.,?,.,i,.
CCCOc1ccc(C2C(=O)N(C3CCCCCC3)CC(=O)N2Cc2ccco2)cc1OC (centres undefined),9.4%,1.3µM*,?,i,8.1%
O=C(NCc1ccc(F)cc1)C1CCN(S(=O)(=O)c2ccc3c(c2)OCCCO3)CC1,11.1%,?,?,i,1.8%
COc1ccc(-n2nc3c(c2NC(=O)c2ccccc2)CS(=O)(=O)C3)cc1,.,i,.,i,.
O=C(CSc1nc(O)cc(=O)[nH]1)N1c2ccccc2Sc2ccccc21,5.9%,i,2.8%,i,-4.7%
O=C(NCc1ccccc1)c1ccc(C(=O)N(C2CCCCC2)C2CCCCC2)cc1,-1.8%,23.1µM*,?,?,8.2%
COc1ccc(N(C(=O)C(C)C)S(=O)(=O)c2ccc(Cl)cc2)cc1,-4.6%,18.4µM*,-27.3%,i,5.8%
CCc1ccc(C(O)c2ncc(-c3cccc4ccccc34)[nH]2)cc1 (centres undefined),.,i,.,?,.
COc1ncnc2c1ncn2CCCN(C)Cc1ccco1,.,i,.,i,.
Cc1cccc(OCc2nnc(SCC(=O)N(C(C)C)C(C)C)n2Cc2ccco2)c1C,?,10.3µM*,?,i,20.6µM*
CCOC(=O)c1cc(NC(=O)c2ccc(OC)cc2)c(=O)n2c1oc1ccc(Cl)cc12,.,?,.,i,.
Cc1nc(N)nc(N)c1-c1ccc(Cl)c(Cl)c1,28.0%,i,.,?,12.8%
SMILES,MCF10A rerep,KB-V1 cytotox,ELG1 DNA repair,KB-3-1 cytotox,SW480 rerep
Cc1ccc(S(=O)(=O)c2cc3c(=O)n4ccccc4nc3n(C)c2=N)cc1,?,6.51µM*,-0.3%,i,?
FC(F)(F)c1ccccc1NC(=S)N1CCc2ccccc2C1,2.8%,?,14.6µM*,i,-32.8%
O=C(NCC1CCCO1)c1c(O)nc2sccn2c1=O (centres undefined),-18.0%,i,4.6%,i,-6.0%
CC(C)(C)c1ccc(S(=O)(=O)NC(=O)C2(C)CCN2C(=O)c2cccc3ccccc23)cc1 (centres undefined),.,i,.,i,.
Cc1c(CCO)sc[n+]1CC(=O)c1ccccc1,.,i,.,i,.
COc1cc(/C=c2\s/c(=C\C(=O)C(C)(C)C)[nH]c2=O)cc(OC)c1OC,18.4µM*,?,?,i,4.11µM*
CSc1nc2ccccc2cc1/C=C(\C#N)c1ccccc1,13µM*,?,-11.9%,?,?
COc1ccc(/C=C2\SC(=S)N(CCCCCC(=O)Nc3cc(C)on3)C2=O)cc1OC,2.5%,i,0.7%,i,-2.4%
NC(N)=NCCCS(=O)(=O)Nc1ccc(Nc2c3ccccc3nc3cc([N+](=O)[O-])ccc23)cc1,3.0%,?,.,14.6µM*,-0.6%
Cc1nccn1CCC(=O)NC1CC(C)(C)Cc2c1cnn2-c1ccccc1 (centres undefined),.,i,.,i,.
CCCn1nc(NC(=O)C2CCCO2)c2cc3cc(C)ccc3nc21 (centres undefined),?,i,?,i,?
O=C(Nc1ccc2c(c1)CCC2)c1ccccc1,12.8%,?,?,i,0.2%
CN1CCC(=C2c3ccccc3Sc3ccccc32)CC1,26.6µM*,?,.,i,?
CCc1nc2ccccc2c(C(=O)OCC(=O)Nc2cccc(S(=O)(=O)N3CCOCC3)c2)c1C,108.7%,6.51µM*,?,20.6µM*,?
CCOC(=O)c1nn(-c2ccc3c(c2)CCN3C(C)=O)cc1O,14.6µM*,i,?,i,15.9%
O=C(C1CCN(S(=O)(=O)c2cccc3cccnc23)CC1)N1CCN(c2ccc(Cl)cc2)CC1,-17.7%,i,18.4µM*,i,-8.1%
O=c1c2ccccc2nc(N/N=C/c2ccc(O)cc2)n1O,?,i,?,i,-2.0%
CSc1cccc(Nc2cc(C(=O)NCCCN(Cc3ccccc3)C(C)C)c3ccccc3n2)c1,.,16.4µM*,.,i,.
COc1cc2c(cc1OC)-c1cc(Nc3cccc(C)c3)nc(=O)n1CC2,?,i,?,i,1.3%
O=C(NCc1ccc(Cl)cc1)N1CCN(C(=O)c2ccccc2)CC1,.,i,.,i,.
O=C(c1cc(-c2ccncc2)nc2ccccc12)N1CCN(Cc2ccccc2)CC1,16.2%,?,20.6µM*,i,-4.8%
